From PubChem
Most compounds without a hit are left out; they make up all but 3.1% or so of the library.
NadD inh: inhibitors of S. aureus NadD, primary screen, biochemical, colorimetric, uHTS | Nicotinate-nucleotide adenylyltransferase NadD (Staphylococcus aureus N315) | purified NadD enzyme, colorimetric absorbance read-out | inhibition, % at 20 µM | hit rate 0.78% among 360,000 | AID 602399, 2012; in the data active = inhibition above about 26%
Calb FLC: C. albicans growth inhibition with fluconazole, primary screen, CaCi-2 strain, Alamar Blue fluorescence. C. albicans CaCi-2 (fluconazole-resistant clinical isolate) + fluconazole, 48 h. growth inhibition, % (concentration not given with the values). hit rate 0.57% among 300,000. AID 1979, 2009;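 active = growth inhibition above about 58% in most replicates, limit read from the data, passing the limit was not always enough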;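 note: all wells also contain fluconazole at 8 µg/ml as a sub-toxic cotreatment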
SUMO Mot1 rescue: yeast Mot1-301 growth rescue at high temperature, primary screen, SUMOylation pathway inhibitor project, S. cerevisiae, ATP luminescence, 38.5C; AID 2716, 2010; S. cerevisiae Mot1-301 growth rescue; percent above DMSO median, 100 means doubled; growth rescue, % at 18.8 µM; hit rate 1% among 320,000;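 active = every valid replicate shows activation above 250% relative to neutral control wells; inactive = the rest, any valid replicate at or below 250%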
ATG4B inh: ATG4B protease inhibitors, primary screen, biochemical, fluorescence, uHTS; hit rate 0.51% among 340,000; AID 504462, 2011; Cysteine protease ATG4B (Homo sapiens), Q9Y4P1; inhibition, % at 8.33 µM; ATG4B cleavage of LC3-PLA2, NBD-HPC fluorescence, 1 h; in the data active = inhibition above about 40%
FAS-TE inh: FAS thioesterase domain inhibitors, primary screen, biochemical, fluorescence intensity, uHTS. recombinant FAS-TE, OMFH fluorogenic substrate, fluorescence endpoint. inhibition, % at 15 µM. hit rate 0.67% among 360,000. AID 602261, 2012;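 active = compounds whose normalised, plate-corrected inhibition of enzyme fluorescence in the single-dose primary screen is 50% or more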
NadD conf: inhibitors of S. aureus NadD, confirmation, biochemical, colorimetric, single concentration; purified S. aureus NadD, colorimetric enzyme assay; AID 624309, 2012; hit rate 13% among 2,000; inhibition, % at 20 µM; shares compounds with NadD inh; in the data active = inhibition mostly above about 42%, no sharp cut-off; inactive = mostly below about 42%
Numbers stand for hits; - = inactive; ? = inconclusive; . = not tested or not shown.

SMILES	NadD inh	Calb FLC	SUMO Mot1 rescue	ATG4B inh	FAS-TE inh	NadD conf
COc1ccc(Cl)cc1C(=O)NNC(=S)NC(=O)c1cc(-c2ccccc2)nc2ccccc12	60.9	-	-	-	-	-
C[C@H](CO)N1C[C@H](C)[C@@H](CN(C)S(=O)(=O)c2cccs2)Oc2ccc(NS(=O)(=O)c3ccccc3)cc2C1=O	-	.	-	-	-	.
O=C1CCC(C(=O)N2CCCCO2)CN1Cc1cccc(F)c1 (stereo not given)	-	-	-	-	-	.
Cc1nc2ccc(-c3nc4ccc(N)cc4[nH]3)cc2[nH]1	45.4	-	-	-	-	-
NC(=S)N/N=C/c1ccc(-c2ccc([N+](=O)[O-])cc2)o1	32.5	-	-	-	-	-
Cc1nn(-c2ccccc2)c(C)c1/C=N/NC(=O)CSc1nc2ccccc2c(=O)n1-c1ccc(Br)cc1	30.1	-	-	-	-	-
CN(CC(=O)Nc1ccccc1Br)CC(=O)Nc1ccccc1-c1ccccc1	-	.	-	-	-	.
COc1cc(OC)cc(-c2c(C#Cc3ccsc3)c3cc(-c4ccc5[nH]ccc5c4)ccc3n2C)c1	-	.	-	-	-	.
NC(=S)N/N=C/c1ccc(-c2cc(Cl)ccc2Cl)o1	42.5	92.5	-	-	-	-
Cc1ncc(CO)c2c1Oc1nc(-c3ccccc3)nc(SCC(=O)Nc3cccc(O)c3)c1C2	43.0	-	-	-	-	39.0
Oc1ccc(C[C@H]2CN([C@@H](Cc3ccccc3)CN3CCCC3CN3C(=S)NC[C@@H]3Cc3ccccc3)C(=S)N2CCc2ccccc2)cc1 (stereo not given in full)	37.2	.	.	.	-	-
CCC(OC(=O)c1ccco1)C(=O)NCc1ccc2c(c1)OCO2 (stereo not given)	-	-	-	-	-	.
COc1cccc(=O)c2c(C)n(-c3cc(C)cc(C)c3)c(C)c12	35.3	-	-	-	-	-
Nc1ccc2nc(-c3cccc(-c4nc5ccc(N)cc5[nH]4)c3)[nH]c2c1	39.1	-	-	-	-	-
Cc1ccc(Cl)cc1N1CCN(C(=O)Cc2csc(Nc3nc(=S)[nH]c4ccccc34)n2)CC1	63.0	-	-	-	-	-
NC(=S)N/N=C/c1ccc(-c2cc(Cl)cc(Cl)c2)o1	38.3	?	-	-	-	-
c1ccc2cc(-c3cc4ccccn4c3)ccc2c1	34.9	-	-	-	-	-
CCN(CC)C(=O)c1ccc2nc([C@@H]3O[C@H](CO)[C@H](O)[C@H](O)[C@H]3O)[nH]c2c1	-	.	.	.	-	.
CCCCCCCCCCCCCC(=O)NO	-	.	.	-	-	.
CCOC(=O)C1(CCc2ccccc2)CCN(C(=O)c2cnc(C)cn2)CC1	-	-	-	-	-	.
CC1(C(=O)NS(=O)(=O)c2cccc(C#N)c2)CCN1C(=O)CC1CCCCC1 (stereo not given)	-	.	.	.	-	.
O=S(=O)(NCCC1=CCCCC1)c1cccc2nsnc12	-	-	.	-	-	.
Cc1cc(C(=O)N2CCCC(Nc3ccc(F)cc3)C2)c(C)o1 (stereo not given)	-	-	-	-	-	.
O=[N+]([O-])c1ccc(-c2nn(-c3ccccc3)cc2/C=N/n2c(-c3cccs3)n[nH]c2=S)cc1	43.1	-	-	-	-	-
Cc1cccc(-n2nc3c(c2NC(=O)c2ccc(Br)o2)CSC3)c1	44.1	?	-	-	-	64.5
SMILES	NadD inh	Calb FLC	SUMO Mot1 rescue	ATG4B inh	FAS-TE inh	NadD conf
Cc1oc2c(cc(NS(=O)(=O)c3ccc4c5c(cccc35)C(=O)N4)c3ccccc32)c1C(=O)OC(C)C	30.5	-	-	-	-	36.7
CN(C)c1ccc2nc3ccc(=O)cc-3sc2c1	-	.	.	.	-	.
COc1ccc(CN2C(=O)C(Cc3ccccc3)Nc3ncnc(N4CCN(c5ccccc5)CC4)c32)cc1 (stereo not given)	-	-	-	-	-	.
O=C(N/N=C/c1ccc([N+](=O)[O-])o1)c1cn(-c2ccccc2)nc1-c1ccc(Cl)cc1	35.5	-	-	-	-	-
Cc1cccc(Nc2nnc(SC/C(O)=C(\C#N)c3nc4ccccc4[nH]3)s2)c1	32.0	-	-	-	-	-
C=CCn1cc(C(=O)N2CCN(C)CC2)c(=O)c2cc(S(=O)(=O)N(CC)CC)ccc21	-	-	-	-	-	.
CC(NC(=O)Nc1nnc(C(F)(F)F)s1)(C(F)(F)F)C(F)(F)F	-	-	.	-	-	.
CN1C(=O)C(CC(=O)NCC2CCCCC2)SC1=Nc1ccccc1 (stereo not given)	-	-	-	-	-	.
CC(C)(C)NC(=O)C1(C)CCC(=O)N1C1CC1 (stereo not given)	-	.	.	.	-	.
CC(C)n1c2ccccc2c2cc([N+](=O)[O-])ccc21	-	-	-	-	-	.
S=c1[nH]nc(-c2ccncc2)n1/N=C/c1cn(-c2ccccc2)nc1-c1ccc(Cl)cc1	45.3	-	-	-	-	-
O=C(Nc1nnc(SCc2ccc(F)cc2)s1)C1Cc2ccccc2CN1C(=O)c1ccco1 (stereo not given)	60.3	-	-	-	-	52.1
C[C@@H]1CN([C@@H](C)CO)C(=O)c2cc(C#CC3CCCCC3)cnc2O[C@@H]1CN(C)S(=O)(=O)c1ccc(F)cc1	75.4	.	.	.	-	-
Cc1ccc(C2CC(c3cccs3)=NN2C(=O)CSc2nc3ccccc3o2)cc1 (stereo not given)	-	-	-	-	-	.
O=C1NC[C@H](Cc2ccccc2)N(C[C@@H]2CCCN2C[C@H](Cc2ccc(O)cc2)N2C[C@H](Cc3ccccc3)N(CC3CCCCCC3)C(=O)C2=O)C1=O	39.2	.	.	.	-	47.9
S=C1NC2CCCCC2N1 (stereo not given)	-	-	-	-	-	.
O=c1[nH]c2cc3c(cc2cc1CN(Cc1ccccc1)Cc1nnnn1Cc1ccco1)OCCO3	33.1	-	.	-	-	-
O=C(N[C@@H](Cc1ccccc1)C(=O)NCc1ccc(F)cc1)C1CCNCC1	-	.	-	-	-	.
O=C(Cc1csc(Nc2nc(=S)[nH]c3ccccc23)n1)N1CCN(c2cccc(Cl)c2)CC1	54.7	-	-	-	-	-
COc1cccc(-c2c(C(=O)N/N=C(\C)c3ccc(Cl)s3)nnn2-c2nonc2N)c1	32.3	-	-	-	-	-
